The record followed here is PubChem BioAssay.

Results with a measured potency or affinity are listed apart. Records with an inconclusive call do not appear. A number with no mark means an inactive call. The source made the active and inactive calls. How the calls were made is not given here.

One assay in a line: NIH:OVCAR-3 ovarian cancer cell cytotoxicity, dose response, PAX8 inhibitor project, plate reader, dry powder samples (AID 743044). Particulars: NIH:OVCAR-3 ovarian cancer cell viability; max activity: at 35 µM, hits give low values unless noted; series mostly up to 50 µM.
As to `COc1ccc(S(=O)(=O)Nc2ccc3c(c2)C(=O)N([C@@H](C)CO)C[C@@H](C)[C@H](CN(C)Cc2ccc(C(F)(F)F)cc2)OCCCC[C@H](C)O3)cc1`, the max activity is -37.4%.
On the same count and under the same terms, next, `COc1ccccc1S(=O)(=O)N(C)C[C@H]1Oc2cc(C#CCC3CCCC3)ccc2S(=O)(=O)N([C@@H](C)CO)C[C@H]1C`: 9.23% [at 16 µM, hits give low values]; `C[C@H](CO)N1C[C@H](C)[C@H](CN(C)Cc2ccc3c(c2)OCO3)OCCCC[C@H](C)Oc2ccc(NC(=O)Nc3ccc(C(F)(F)F)cc3)cc2C1=O`: -20.3% [at 0.26 µM, hits give low values].
Same read-out and setting: the same measure for `C[C@@H]1CN([C@@H](C)CO)C(=O)Cc2cc(NC(=O)Cc3ccccc3)ccc2O[C@H]1CN(C)Cc1ccc(-c2ccccc2)cc1`: -33%.

A further assay is described as follows: IOSE-T80 ovarian epithelial cell cytotoxicity, dose response, cytotoxicity control for PAX8 inhibitor project, plate reader, dry powder samples (AID 743045).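 Further: 0% = neutral control median and -100% = positive control median; more negative values mean more cell killing.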 Particulars: IOSE-T80 ovarian epithelial cells; series mostly up to 35 µM.
`COc1ccc(S(=O)(=O)Nc2ccc3c(c2)C(=O)N([C@@H](C)CO)C[C@@H](C)[C@H](CN(C)Cc2ccc(C(F)(F)F)cc2)OCCCC[C@H](C)O3)cc1`: the molecule was classed as inactive.
`COc1cccc(C#Cc2ccc([C@H]3[C@@H](CO)N(C(=O)C4CCCCC4)[C@H]3C#N)cc2)c1`: the result was inactive.
Same read-out and setting: next, `C[C@H](CO)N1C[C@H](C)[C@@H](CN(C)Cc2ccc(C(F)(F)F)cc2)OCCCC[C@H](C)Oc2ccc(NS(=O)(=O)c3ccc(F)cc3)cc2C1=O`: “inactive”; `Cc1ccc(S(=O)(=O)Nc2ccc3c(c2)C(=O)N([C@H](C)CO)C[C@@H](C)[C@@H](CN(C)Cc2ccc(C(F)(F)F)cc2)OCCCC[C@H](C)O3)cc1`: “inactive”.
With `COc1ccc(S(=O)(=O)N(C)C[C@@H]2OCCCC[C@H](C)Oc3ccc(NS(=O)(=O)c4ccc(Cl)cc4)cc3C(=O)N([C@H](C)CO)C[C@@H]2C)cc1`, the molecule was called inactive.
Turning to `C[C@@H]1CCCCO[C@@H](CN(C)S(=O)(=O)c2ccccc2)[C@H](C)CN([C@H](C)CO)C(=O)c2cc(NC(=O)Nc3ccc(C(F)(F)F)cc3)ccc2O1`, the outcome was inactive.
The same measure, in the same setting: the same measure for `COc1ccccc1C#Cc1ccc([C@H]2[C@H](C#N)N(C(=O)C3CC3)[C@H]2CO)cc1`: “inactive”; for `C[C@H](CO)N1C[C@H](C)[C@@H](CN(C)Cc2ccc(C(F)(F)F)cc2)Oc2ccc(NS(=O)(=O)c3ccc(Cl)cc3)cc2CC1=O`: “inactive”.
In the case of `N#C[C@H]1[C@H](c2ccc(C#Cc3ccccc3F)cc2)[C@H](CO)N1C(=O)C1CCC1`, the call was inactive.
On the same count and under the same terms, the same measure for `COc1ccccc1S(=O)(=O)N(C)C[C@H]1Oc2cc(C#CCC3CCCC3)ccc2S(=O)(=O)N([C@@H](C)CO)C[C@H]1C`: “inactive”; for `C[C@@H]1CN([C@@H](C)CO)S(=O)(=O)c2ccc(C#Cc3ccccc3F)cc2O[C@H]1CN(C)C(=O)Cc1ccccc1`: “inactive”.
For the molecule `COc1ccc(S(=O)(=O)Nc2ccc3c(c2)C(=O)N([C@H](C)CO)C[C@H](C)[C@@H](CN(C)S(=O)(=O)c2ccc(Cl)cc2)OCCCC[C@H](C)O3)cc1`, the molecule was classed as inactive.
For the molecule `COc1ccc(CN(C)C[C@@H]2OCCCC[C@H](C)Oc3ccc(NC(=O)Nc4ccc(C(F)(F)F)cc4)cc3C(=O)N([C@@H](C)CO)C[C@H]2C)cc1`, the molecule was called inactive.
On the same count and under the same terms, the same measure for `O=C(C[C@@H]1C[C@@H]2c3cc(NS(=O)(=O)c4ccc(F)cc4)ccc3O[C@@H]2[C@@H](CO)O1)NCc1ccc(Oc2ccccc2)cc1`: “inactive”.
With `C[C@H](CO)N1C[C@H](C)[C@H](CN(C)Cc2ccc3c(c2)OCO3)OCCCC[C@H](C)Oc2ccc(NC(=O)Nc3ccc(C(F)(F)F)cc3)cc2C1=O`, the molecule was classed as inactive.
Turning to `O=C(C[C@H]1C[C@@H]2c3cc(NS(=O)(=O)c4ccc(F)cc4)ccc3O[C@@H]2[C@@H](CO)O1)N1CCc2ccccc2C1`, the result was inactive.
On to `O=C1CN(S(=O)(=O)Cc2ccccc2)C[C@H]2[C@H](c3ccc(C#Cc4ccc(F)cc4)cc3)[C@H](CO)N12`, for which the call was inactive.
On the same count and under the same terms, the same measure for `CCCC#Cc1ccc([C@H]2[C@@H](C#N)N(C(=O)C3CCCCC3)[C@H]2CO)cc1`: “inactive”; for `C[C@H]1CCCCO[C@H](CN(C)S(=O)(=O)c2ccccc2)[C@@H](C)CN([C@@H](C)CO)C(=O)c2cc(NS(=O)(=O)c3ccc(Cl)cc3)ccc2O1`: “inactive”; for `COc1cccc(C#Cc2ccc([C@H]3[C@@H](CO)N(C(=O)c4ccccn4)[C@H]3C#N)cc2)c1`: “inactive”.
Still for that read-out and setting: next, `COc1cccc(-c2ccc(C3[C@@H]4CN(C(=O)C5CC5)C[C@H]3N4)cc2)c1` (stereo partly specified): “inactive”.
The same measure, in the same setting: the same measure for `Cc1ccc(S(=O)(=O)Nc2ccc3c(c2)C(=O)N([C@H](C)CO)C[C@@H](C)[C@H](CN(C)Cc2ccc(C(F)(F)F)cc2)OCCCC[C@H](C)O3)cc1`: “inactive”.
